Compounds with a hit are over-represented: about 2.3% of the library has one in this group of screens.
697 NFkB inh = inhibitors of the PMA/ionomycin-induced NF-kB reporter in 697 B cells. 697 B-cell NF-kB luciferase reporter, 16 h. inhibition, % at 4 µM. 330,000 compounds, 0.33% hits; in the data active = inhibition above about 35%
Jurkat NFkB inh = lowers PMA/ionomycin-induced NF-kB signal in Jurkat cells; PMA/ionomycin-induced NF-kB luciferase reporter, luminescence; inhibition, % at 4 µM; 330,000 compounds, 0.53% hits; AID 435003; in the data active = inhibition above about 50%
aSyn UTR inh = 5' untranslated region of α-synuclein, MLPCN primary screen; 300,000 compounds, 0.82% hits; AID 1813; alpha-synuclein 5'UTR reporter, inhibitor activity; inhibition, % (tested at 7.5 µM); in the data active = inhibition above about 60%;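 also: H4 neuroglioblastoma cells stably carrying SNCA 5'UTR luciferase fusion; 0% = DMSO wells and 100% = positive control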
TAG inh = inhibitors of triacylglycerol accumulation; inhibition, % at 12.5 µM; H9c2 cells, Nile Red lipid (TAG) fluorescence; cells loaded with 200 µM oleic acid; 230,000 compounds, 0.66% hits; AID 651582;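 active = pattern-corrected inhibition of lipid staining of at least 50% with the nuclear-stain viability signal not falling by more than 50%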;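 also: 0% = DMSO wells and 100% = triacsin C control wells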
Shn3 inh set2 = inhibitors of Schnurri-3 3'UTR reporter in osteoblasts | Clone20 osteoblast Shn3 3'UTR firefly luciferase, 24 h | inhibition, % at 12.5 µM | 360,000 compounds, 0.52% hits;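 active = mean inhibition of at least 75% with every replicate also reaching 75%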;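 also: 0% = median of neutral control wells and 100% = pilot-screen positive control compound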
Gli-Sufu antag = blocks Gli-Sufu signaling in a luciferase reporter; Sufu-KO-LIGHT fibroblasts, Gli luciferase reporter luminescence; inhibition, % at 5 µM; 340,000 compounds, 0.74% hits;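 active = inhibition above about 55%, limit read from the data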;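 also: 0% = DMSO-treated cells and 100% = wells with medium but no cells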
697 NFkB conf = inhibitors of the PMA/ionomycin-induced NF-kB reporter in 697 B cells, retest; inhibition, % at 4 µM; 697 B-cell NF-kB luciferase, 16 h; shares compounds with 697 NFkB inh; 2,000 compounds, 35% hits; in the data active = inhibition mostly above about 28%, no sharp cut-off; inactive = mostly below about 22%
Gli antag conf = confirmation of Gli-SUFU pathway antagonists | shares compounds with Gli-Sufu antag | 2,500 compounds, 40% hits | Sufu-KO-LIGHT cells, Gli luciferase reporter, luminescence | inhibition, % at 5 µM;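 active = mean inhibition at 5 µM reaching about 45%, limit read from the data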;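 also: plate controls were DMSO-treated cells for no effect and wells lacking cells for full effect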
SufuKO cytotox = counter-screen for Gli-SUFU antagonists: cytotoxicity; shares compounds with Gli-Sufu antag; Sufu-KO-LIGHT cells cytotoxicity, ATP luminescence; cytotoxicity, % at 5 µM; 2,500 compounds, 32% hits;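 active = mean cytotoxicity at 5 µM above about 25%, limit read from the data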;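 also: cells exposed to compound overnight for roughly 16 to 18 hours; plate controls were DMSO wells with cells for no effect and medium without cells for full effect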
Wnt3a cs = counter-screen for Gli-SUFU antagonists: Wnt3a reporter inhibition; 2,500 compounds, 20% hits; inhibition, % at 6.25 µM; shares compounds with Gli-Sufu antag; Wnt-LIGHT cells, Wnt3a-driven luciferase reporter, luminescence;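 active = mean inhibition above about 25%, limit read from the data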
* marks the source's active call; other numbers are inactive results; i = inactive; / = no result given.

SMILES	697 NFkB inh	Jurkat NFkB inh	aSyn UTR inh	TAG inh	Shn3 inh set2	Gli-Sufu antag	697 NFkB conf	others
COc1ccc(NS(=O)(=O)c2cc(NC(=O)c3cncc(Br)c3)ccc2OC)cc1	3.4	-5.4	/	26.6	22.9	14.9	/
Cc1ccc(Nc2nc(N3CCOCC3)nc(N3CCOCC3)n2)cc1C	54.9*	32.0	-1.4	/	69.3	56.5*	46.7*	Gli antag conf=50.2*;SufuKO cytotox=41.3*;Wnt3a cs=-51.3
O=C(N/N=C/c1cccnc1)c1ccccc1OCc1ccc(Cl)cc1	-3.5	8.7	29.5	/	/	/	/
Cc1c(CCC(=O)N2CCC[C@H]2C(=O)O)c(=O)oc2cc3oc4c(c3cc12)CCCC4	60.1*	-21.6	76.9*	/	38.9	6.9	41.7*
CC(=O)Nc1ccc(SCC(=O)c2cc(C)ccc2C)cc1	4.7	-9.0	-3.7	/	-40.7	5.3	/
COc1ccc(/C=C(/NC(=O)c2cccs2)C(=O)N2CCOCC2)cc1OC	8.3	4.9	5.2	-2.2	3.7	-5.3	/
O=C(NCc1cccnc1)c1cccn2c(=O)c3sccc3nc12	37.9*	-7.4	-10.7	-2.8	-2.4	1.4	26.8
CCOc1ccc(-c2c[n+]3c(n2-c2ccccc2)CCCCC3)cc1	59.8*	46.9	19.1	-13.4	90.5*	87.8*	53.8*	Gli antag conf=87.8*;SufuKO cytotox=39.3*;Wnt3a cs=20.5
COc1ccc(NC(=O)CN(C)C(=O)c2c(-c3ccccc3Cl)noc2C)cc1	12.5	0.7	-3.9	-2.0	-3.0	-8.6	/
CCOC(=O)N1CCN(c2cc(=O)n(-c3ccccc3Cl)c(=O)[nH]2)CC1	12.1	-5.0	7.4	-0.5	-13.1	53.8	/	Gli antag conf=16.2;SufuKO cytotox=22.9;Wnt3a cs=2.0
COc1cc(OC)c2c(-c3cccc(-c4ccc(OC)c(F)c4)c3)cc(=O)oc2c1	-347.0	/	/	-10.0	-8.8	59.9*	-258.1	Gli antag conf=58.8*;SufuKO cytotox=59.7*;Wnt3a cs=-7.3
CCC(=O)NC(c1ccc(C)cc1)c1cc(Cl)c2cccnc2c1O (stereo not drawn)	-29.0	-7.1	/	6.5	79.1	22.9	/
CCC(=NCCc1c(C)[nH]c2ccccc12)C1=C(O)CC(c2ccccc2)CC1=O (stereo not drawn)	-17.9	49.0	54.7	/	24.1	2.2	/
CCOc1ccc(N=C(NN)c2ccc3ccccc3n2)cc1	-251.8	13.3	4.3	/	32.7	63.8*	-42.7	Gli antag conf=73.2*;SufuKO cytotox=13.5;Wnt3a cs=81.3*
Cc1cc(Nc2ccccc2)n(-c2ccc(Br)cc2)n1	9.6	-3.6	0.9	15.3	-11.3	3.1	/
N=c1ccn2c(n1)OC1C(O)C(CO)OC12 (stereo not drawn)	54.3*	28.1	111.7*	/	74.0	34.4	59.7*
Cc1ccc(/C=C2\SC(=S)N(CCCC(=O)NC3CCCC3)C2=O)cc1	85.3*	18.8	97.5*	/	33.6	15.6	79.6*
Cc1[nH]n(C(N)=S)c(=O)c1N=Nc1cccc(C(F)(F)F)c1	-96.2	-43.0	-164.6	/	-74.1	8.2	/
CCN(CC(=O)Nc1c(F)cccc1F)C(=O)c1cc(S(=O)(=O)N(C)C)ccc1N1CCCC1	37.5*	-1.5	35.1	9.7	18.0	12.6	30.5*
Cc1cc(C)n2nc(SCN3C(=O)c4ccccc4C3=O)nc2n1	8.7	2.3	3.1	/	25.8	3.6	/
COc1ccc(OC)c(NC(=O)[C@@H]2CCCN2C(=O)c2cccs2)c1	17.0	2.1	-4.5	/	19.0	-4.2	/
Cc1cccc(/C=N/NC(=O)c2ccc(Br)cc2)c1	-25.1	-15.4	-90.0	-0.9	-45.7	-34.5	/
Nc1nn(-c2ccccc2)c(N)c1N=Nc1ccc2c(c1)OCO2	-269.9	-10.2	-42.2	/	-51.1	-118.4	-220.2
Cc1ccn2cc(-c3ccc(Br)cc3)nc2c1	-341.2	-148.7	62.7*	-10.1	35.8	-102.1	-417.1
O=C(O)c1ccc2c(c1)CCC2	21.5	5.4	17.7	/	7.5	0.3	/
SMILES	697 NFkB inh	Jurkat NFkB inh	aSyn UTR inh	TAG inh	Shn3 inh set2	Gli-Sufu antag	697 NFkB conf	others
O=C1c2ccccc2C(=O)N1CSc1ncccn1	36.4*	-6.6	-7.1	/	-10.8	-3.2	-8.8
C=CCCN(C(CC(C)C)C(=O)OC)S(=O)(=O)c1cc(Br)ccc1Br (stereo not drawn)	17.8	10.3	19.3	-24.4	2.5	50.9	/	Gli antag conf=19.2;SufuKO cytotox=21.9;Wnt3a cs=16.5
CCOC(=O)N1N=C(C)CC1(O)c1ccccc1 (stereo not drawn)	20.5	-8.8	8.6	/	-18.1	-9.5	/
COc1cc(-c2nc(S(=O)(=O)c3ccc(C)cc3)c(N3CCOCC3)o2)cc(OC)c1OC	42.0*	3.0	-4.3	10.1	2.7	-10.3	19.8
COc1ccc(S(=O)(=O)N2CCC(C(=O)N3CCCC3)CC2)cc1Cl	8.3	9.9	3.5	-0.5	6.0	37.2	/
CCOC(=O)c1c(C)[nH]c(C)c1C(=O)COC(=O)/C=C/c1cccc(F)c1	/	/	-19.8	/	-11.5	-3.9	/
Cc1nn(C)c(C)c1CN(C)S(=O)(=O)c1ccc2ccccc2c1	81.9*	47.1	/	-79.2	78.4	74.7*	72.3*	Gli antag conf=78.2*;SufuKO cytotox=28.1*;Wnt3a cs=36.5*
N=c1c2c(n(Cc3ccc(Cl)c(Cl)c3)c3c1CCC3)CCCC2	43.6*	10.8	54.6	-20.1	78.6	83.3*	28.7*	Gli antag conf=88.7*;SufuKO cytotox=19.2;Wnt3a cs=35.8*
CCOC(=O)C(=Cc1cn(C)c2ccc(S(=O)(=O)N(C)C)cc12)C(=O)OCC	-14.9	12.0	-18.3	2.2	-8.1	5.8	/
COc1ccc(-c2cc(-c3ccc(C)cc3)n[nH]2)c(O)c1	-184.4	-83.6	-143.7	/	-51.8	-6.6	/
Cc1ccc(/C=C2/SC(=S)N(CCCC(=O)Nc3ccc(O)cc3)C2=O)cc1	87.7*	2.1	86.3*	1.2	12.9	62.1*	93.3*	Gli antag conf=67.1*;SufuKO cytotox=26.3*;Wnt3a cs=35.3*
Cc1ccc(/C=C2\SC(=S)N(CCCC(=O)NNC(=O)c3ccccc3O)C2=O)cc1	87.5*	30.1	106.6*	2.4	87.2*	60.4*	76.2*	Gli antag conf=58.9*;SufuKO cytotox=13.9;Wnt3a cs=100.4*
CCC(=O)Nc1ccc2c(c1)nc1n2CCN(C2CCCCC2)C1	7.6	-9.6	-7.7	11.3	28.8	-3.3	/
CCOC(=O)c1cc2c(ccn2C)n1Cc1ccccc1C	0.6	14.6	11.0	/	21.0	5.8	/
O=C(Nc1nccs1)c1cc2c(s1)CCCCC2	-306.9	-39.3	72.0*	-28.9	29.4	8.0	-356.5
COc1cccc(/C=C2\SC(=S)N(CCCC(=O)NC3=NCCS3)C2=O)c1	42.1*	14.3	55.4	2.3	19.6	4.3	50.7*
Nc1nn2cc(-c3ccc(Br)cc3)nc2c2ccccc12	-89.8	-90.6	-164.5	7.2	-147.7	-62.6	/
COc1cccc(/C=C2\SC(=S)N(CCCC(=O)Nc3ccc(C(=O)O)cc3)C2=O)c1	53.4*	17.0	25.8	-5.6	-6.3	18.5	60.6*

From PubChem BioAssay
